This is a sample that favours compounds with a hit; in the whole collection about 1% have one here.
RXFP1 antag = antagonists of human relaxin receptor RXFP1 | Q9HBX9 | HEK293-RXFP1, relaxin-stimulated cAMP HTRF, 30 min; hits give low values | activity change, negative = inhibition, % at 57.5 µM | actives 0.59% (n = 350,000);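 active = activity change of -60% or lower, but not beyond a set lower limit; inconclusive = change between -60% and -40%, or beyond the set limit; inactive = change above -40%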
Target sequence (Q9HBX9 whole entry, looked up): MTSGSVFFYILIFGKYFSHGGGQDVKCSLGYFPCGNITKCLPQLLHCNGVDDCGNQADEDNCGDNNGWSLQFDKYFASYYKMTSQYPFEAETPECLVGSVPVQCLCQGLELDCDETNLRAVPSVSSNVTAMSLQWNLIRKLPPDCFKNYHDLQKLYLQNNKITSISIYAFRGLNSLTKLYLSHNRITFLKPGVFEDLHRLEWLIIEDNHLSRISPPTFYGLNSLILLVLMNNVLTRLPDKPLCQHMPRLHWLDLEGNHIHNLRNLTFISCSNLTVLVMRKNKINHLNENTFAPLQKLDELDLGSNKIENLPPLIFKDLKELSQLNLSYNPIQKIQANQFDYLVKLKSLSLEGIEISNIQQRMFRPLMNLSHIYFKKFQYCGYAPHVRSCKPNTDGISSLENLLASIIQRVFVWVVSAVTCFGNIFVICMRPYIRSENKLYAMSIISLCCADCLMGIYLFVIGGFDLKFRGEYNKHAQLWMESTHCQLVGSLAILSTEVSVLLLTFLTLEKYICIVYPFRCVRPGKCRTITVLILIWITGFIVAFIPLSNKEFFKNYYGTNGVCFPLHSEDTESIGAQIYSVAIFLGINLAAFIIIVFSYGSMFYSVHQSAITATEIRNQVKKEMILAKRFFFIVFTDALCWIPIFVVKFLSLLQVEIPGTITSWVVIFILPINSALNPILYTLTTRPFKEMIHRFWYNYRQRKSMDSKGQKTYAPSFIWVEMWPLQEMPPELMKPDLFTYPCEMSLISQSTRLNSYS
RXFP1 ag = activates the human relaxin receptor RXFP1; HEK293T-RXFP1 cAMP TR-FRET, 30 min; response scale: percent of porcine relaxin response, buffer zero; Potency, µM (titrated, usually from 57.5 µM), hits mostly activators; actives 0.3% (n = 370,000); AID 2676; active = well fitted activation curve with a large enough effect; inconclusive = small, poorly fitted or top-dose-only effect; note: nearly all actives have a fitted effect of over 60% in size
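HEK293 cells stably expressing RXFP1, treated 30 min at 37C with compounds plus PDE4 inhibitor Ro 20174; cAMP measured by HTRF TR-FRET. Normalized to buffer and 29 nM porcine relaxin; EC50 by Hill fit.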
gsp antag = gsp mutant antagonism. gsp-mutant cells, cAMP HTRF, 30 min. Potency, µM (highest dose often 76.9 µM), hits mostly inhibitors. actives 0.4% (n = 340,000). AID 624288; calls by dose curve; cell line not stated here;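 note: intracellular cAMP measured with PDE inhibitor Ro 20-1724 present during compound exposure; nearly all actives have a fitted effect of over 65% in size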
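Cells, 2000/well, grown 16–24 h in DMEM 10% FBS with 0.5 mg/ml G418, then compounds plus […] (300 uM addition stock), 30 min at 37C. cAMP read by HTRF (cAMP-d2 and anti-cAMP antibody-K in lysis buffer) after 30 min RT.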
gsp ag = agonists of gsp mutant (McCune-Albright syndrome) | AID 624287 | actives 0.13% (n = 340,000) | gsp mutant cells, cAMP HTRF, 30 min | Potency, µM (titrated, usually from 76.9 µM), most hits filed as activators; active = well fitted activation curve with a large enough effect; inconclusive = small, poorly fitted or top-dose-only effect, or another doubt; inactive = no such curve, though single readings can be large or run the other way; cell line not stated here;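 note: phosphodiesterase inhibitor Ro 20-1724 added with compounds to block cAMP breakdown; nearly all actives have a fitted effect of over 60% in size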
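Cells stably selected in G418 were plated at 2000/well, grown 16-24 hr, then given compounds in DMSO with the PDE inhibitor […] (300 uM solution added) for 30 min at 37C; cAMP was read by HTRF.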
TSHR antag = blocks TSH signaling through the human TSH receptor | activity change, negative = inhibition, % at 11.5 µM | actives 0.2% (n = 330,000) | P16473 | TSHR-expressing cells, TSH-stimulated cAMP HTRF, 2 h; hits give low values;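 active = activity change below a set negative limit, meaning inhibition stronger than a set level, cut at about -70% in these data; inconclusive = activity change between two set negative limits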
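Inhibition of cAMP made by TSHR-expressing cells under TSH stimulation (4nM final, EC80; 2 h, 37 deg C) is quantified with a one-step lysis HTRF kit, anti-cAMP cryptate versus cAMP-d2.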
Each line names hits and unclear results; the compound was inactive in the other large screens; ! = a repeat was not active.

Cn1c(O)c(N=Nc2cccc(S(=O)(=O)N3CCOCC3)c2)c(=O)n(C)c1=O	RXFP1 ag 10µM, gsp ag inconclusive
O=c1c2ccccc2nc(/C=C/c2ccccc2)n1-c1ccc(O)cc1	none
COc1ccc(-n2c(O)c(/C=C3\C=Nc4ccc(Br)cc43)c(=O)[nH]c2=O)c(OC)c1	RXFP1 antag -71.2, gsp ag inconclusive
CC(C)(C)CC(C)(C)c1ccc(O)cc1	none (no result: RXFP1 ag, gsp antag, gsp ag, TSHR antag)
O=C(c1ccc(Cl)cc1)C1CCCN(Cc2ccc3c(c2)OCCO3)C1 (stereo not drawn)	RXFP1 antag -73.4
Cc1ccc(NC(=O)CN2C(=O)CN=C(c3ccccc3)c3ccccc32)cc1Cl	none (no result: gsp antag, gsp ag, TSHR antag)
Cc1ccccc1C1=NCC(=O)N(CC(=O)N2CCCCC2)c2sc(C)c(C)c21	gsp antag 7.1µM
O=C1NC(=O)N(Cc2ccco2)C(=O)/C1=C/c1cccn1CCOc1ccccc1Cl	RXFP1 antag -61
O=C(Nc1ccc(Oc2ccc(Cl)cc2)c(Cl)c1)c1cc(I)cc(I)c1O	RXFP1 antag -92.3, gsp antag inconclusive, TSHR antag -93.8 (no result: gsp ag)
O=[N+]([O-])c1ccc(C[n+]2c(-c3ccccc3)cc(-c3ccccc3)cc2-c2ccccc2)cc1	none (no result: RXFP1 antag)
CC12CCC3C(CCC4(O)CC(O)CCC34C=O)C1(O)CCC2C1=CC(=O)OC1 (stereo not drawn)	gsp ag inconclusive (no result: RXFP1 ag, TSHR antag)
Cc1ccc(-c2cc(-c3ccccc3)cc(-c3ccccc3)[n+]2-c2ccccc2)cc1	gsp antag 50.1µM, TSHR antag -94.0 (no result: RXFP1 antag, gsp ag)
COc1ccc(C(c2ccc(OC)cc2)C(Cl)(Cl)Cl)cc1	RXFP1 antag -93.5 (no result: gsp ag)
CN(C)CCc1c[nH]c2ccccc12	none (no result: RXFP1 ag, gsp antag, gsp ag, TSHR antag)
CCC(=O)O[C@H]1CC[C@H]2[C@@H]3CCC4=CC(=O)CC[C@]4(C)[C@H]3CC[C@]12C	RXFP1 antag -68 (no result: RXFP1 ag, gsp ag, TSHR antag)
CC1(C)OC(c2ccccc2)=C/C(=C/C=C2C(=O)NC(=S)NC2=O)O1	none
CCc1cc2c(s1)N(CC(=O)OC)C(=O)CN=C2c1ccccc1OC	none
CCOCCOC(C)=O	none (no result: RXFP1 ag, gsp antag, gsp ag, TSHR antag)
CCOc1ccc(-c2c(C)n(-c3ccc(OCC)cc3)c3[n+]2CCCCC3)cc1	RXFP1 antag inconclusive, gsp antag inconclusive, gsp ag inconclusive
O=c1oc2ccccc2c(O)c1[C@H]1c2ccc(O)cc2Oc2c1c(=O)oc1ccccc21	RXFP1 ag 17.8µM
C=CCc1cc(C=C2C(=O)NC(=O)NC2=O)cc(OC)c1OCc1ccc(C(=O)O)cc1	none
CSc1ccc(CN2CCN(C(=O)COc3ccc(C)cc3)CC2)cc1	gsp ag 3.2µM
O=C(c1ccc2c3c(cccc13)CC2)C1CCCN(CC2CC2)C1 (stereo not drawn)	RXFP1 antag -63
CN1/C(=C\C=C2C(=O)NC(=S)NC2=O)C(C)(C)c2ccccc21	gsp antag 50.1µM
COc1cc(CC2(CCc3ccncc3)C(=O)NC(=O)NC2=O)cc(OC)c1OC	RXFP1 antag -79.5
O=C(O)c1ccc2c(c1)C1C(Cl)C(Sc3ccccc3[N+](=O)[O-])CC1C(c1cccc([N+](=O)[O-])c1)N2 (stereo not drawn)	RXFP1 antag -89
CC(C)(C)NS(=O)(=O)c1ccc(OCC(=O)N2CCN(Cc3ccccc3)CC2)cc1	none
O=c1c2ccccc2nc(/C=C\c2ccccc2F)n1-c1ccc(O)cc1	none (no result: gsp antag, gsp ag, TSHR antag)
COc1ccc(C(=O)C2CCCN(Cc3ccon3)C2)c(OC)c1 (stereo not drawn)	gsp antag 50.1µM
OCC[n+]1c2ccccc2nc2ccc(N3CCOCC3)cc21	RXFP1 antag inconclusive, gsp antag inconclusive, TSHR antag -71.5
CCON=C(CC)C1=C(O)CC(c2c(C)cc(C)cc2C)CC1=O (stereo not drawn)	none (no result: RXFP1 ag, gsp antag, gsp ag, TSHR antag)
COP(=S)(OC)Oc1cc(Cl)c(Cl)cc1Cl	none (no result: RXFP1 ag, gsp antag, gsp ag, TSHR antag)
O=C(Nc1ccc(Br)cc1)c1cc(Br)cc(Br)c1O	RXFP1 antag -81.1 (no result: RXFP1 ag, gsp antag, gsp ag, TSHR antag)
COc1ccc(OC)c(CNCCc2ccc(OC)c(OC)c2)c1	none
O=[N+]([O-])c1cc(Cl)c(O)c(-[n+]2c(-c3ccccc3)cc(-c3ccccc3)cc2-c2ccccc2)c1	gsp antag 13µM, gsp ag inconclusive
Cc1cccc(C2=NCC(=O)N(CC(=O)NCc3ccco3)c3sc4c(c32)CCCC4)c1	RXFP1 antag -69.2, gsp antag inconclusive
CCN(CC)c1ccc(/C=C2/C(=O)NC(=O)N(CC3CCCO3)C2=O)cc1 (stereo not drawn)	none
C[C@]12CC[C@H]3[C@@H](CCC4=CC(=O)CC[C@@]43C)[C@@H]1CC[C@@H]2C(=O)O	none (no result: RXFP1 ag, gsp antag, gsp ag, TSHR antag)
COc1ccc(-c2noc(=O)n2Cc2cc(C)ccc2C)cc1	none
COc1ccc(OC)c(CCNCc2c(C(=O)O)c(C)n(Cc3ccc(F)cc3Cl)c2C)c1	RXFP1 antag -63 (no result: gsp antag, gsp ag, TSHR antag)
Cc1ccc(-c2cc(-c3ccc(C)cc3)[n+](-c3ccccc3)c(-c3ccc(C)cc3)c2)cc1	TSHR antag inconclusive (no result: RXFP1 antag, gsp ag)
C[C@H]1O[C@@H](O[C@H]2[C@@H](O)C[C@H](O[C@H]3[C@@H](O)C[C@H](O[C@H]4CC[C@@]5(C)[C@H](CC[C@@H]6[C@@H]5CC[C@]5(C)[C@@H](C7=CC(=O)OC7)CC[C@]65O)C4)O[C@@H]3C)O[C@@H]2C)C[C@H](O)[C@@H]1O	TSHR antag inconclusive (no result: gsp ag)
CC(=O)OCC1=C(C(=O)O)N2C(=O)[C@@H](N)[C@H]2SC1	none (no result: RXFP1 ag, gsp antag, gsp ag, TSHR antag)
O=c1[nH]c(=S)n(Cc2ccc(F)cc2)c(O)c1C=NCc1ccc2c(c1)OCO2	RXFP1 ag 25.1µM, gsp ag inconclusive
C=C1C(O)[C@@H]2O[C@]3(CC[C@H](/C=C/C(C)[C@@H]4CC(C)=CC5(O[C@H](C[C@@](C)(O)C(=O)O)CCC5O)O4)O3)CC[C@H]2O[C@@H]1C(O)CC(C)[C@H]1OC2(CCCCO2)CCC1C (stereo partly drawn)	gsp antag inconclusive, TSHR antag -77.6 (no result: RXFP1 antag, RXFP1 ag, gsp ag)
CC(C)(C)c1cc(C=C(C#N)C#N)cc(C(C)(C)C)c1O	gsp antag inconclusive, TSHR antag -81 (no result: RXFP1 antag, gsp ag)
CN1CCC(N(Cc2ccccc2)c2ccccc2)CC1	none (no result: RXFP1 ag, gsp antag, gsp ag, TSHR antag)
CCN(CC)c1ccc(/C=C2\C(=O)NC(=O)N(Cc3ccco3)C2=O)cc1	RXFP1 antag -66
Cc1cc(C)cc(-n2c(/C=C/c3cccc(F)c3)nc3ccccc3c2=O)c1	none (no result: gsp antag, gsp ag, TSHR antag)
CCCCN=C[C@]12CCC(O)CC1(O)CCC1[C@@H]2CC[C@]2(C)[C@H](C3C=CC(=O)O3)CCC12O (stereo partly drawn)	TSHR antag -70.3
C[C@H]1O[C@@H](OC2CC[C@]3(C=O)[C@H]4CC[C@]5(C)[C@@H](C6=CC(=O)OC6)CC[C@]5(O)[C@@H]4CC[C@]3(O)C2)CC2OC(C)(C)OC21 (stereo partly drawn)	TSHR antag -73.7

Screening data as filed in PubChem BioAssay.
